Screening results (PubChem)
BoNT-F LC inh – blocks Botulinum neurotoxin F light chain protease; Multiplex microsphere protease cleavage assay, flow cytometry; inhibition, % at 10 µM; 360,000 compounds, 0.22% hits; AID 588497; in the data active = inhibition above about 35%, passing the limit was not always enough; inconclusive = no clear call, values can overlap the other calls; note: plate controls were buffer without enzyme for full effect and enzyme alone for no effect
Anthrax LF prot – blocks Bacillus anthracis lethal factor protease. AID 588501. inhibition, % at 10 µM. 360,000 compounds, 0.12% hits. multiplex microsphere protease cleavage assay, LF; note: plate controls were buffer without enzyme for full effect and enzyme alone for no effect
Target sequence (P15917 whole entry, looked up): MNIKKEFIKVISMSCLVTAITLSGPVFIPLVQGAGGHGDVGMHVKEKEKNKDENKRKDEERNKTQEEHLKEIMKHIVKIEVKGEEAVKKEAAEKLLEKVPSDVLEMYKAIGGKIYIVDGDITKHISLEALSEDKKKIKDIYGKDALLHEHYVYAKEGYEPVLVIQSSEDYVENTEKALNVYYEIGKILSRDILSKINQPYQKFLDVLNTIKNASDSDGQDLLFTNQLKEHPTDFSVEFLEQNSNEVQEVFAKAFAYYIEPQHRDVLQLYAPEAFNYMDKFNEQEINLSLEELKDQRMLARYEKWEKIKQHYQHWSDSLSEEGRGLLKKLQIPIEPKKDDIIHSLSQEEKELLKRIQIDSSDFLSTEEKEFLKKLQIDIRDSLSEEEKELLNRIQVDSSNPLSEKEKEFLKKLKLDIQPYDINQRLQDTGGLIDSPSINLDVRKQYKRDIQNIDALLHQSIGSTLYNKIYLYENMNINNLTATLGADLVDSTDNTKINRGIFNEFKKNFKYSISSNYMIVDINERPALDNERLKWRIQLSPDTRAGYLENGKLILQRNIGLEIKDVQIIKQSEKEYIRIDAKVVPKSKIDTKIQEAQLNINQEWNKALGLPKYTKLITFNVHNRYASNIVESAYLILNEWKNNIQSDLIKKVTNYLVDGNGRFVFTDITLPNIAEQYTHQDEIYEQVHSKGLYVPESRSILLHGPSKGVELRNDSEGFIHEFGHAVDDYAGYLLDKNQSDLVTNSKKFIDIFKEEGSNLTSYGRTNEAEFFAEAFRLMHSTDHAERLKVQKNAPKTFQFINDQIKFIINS
Bead autofluor – compound fluorescence in toxin protease inhibitor counterscreen; compound autofluorescence counterscreen, microsphere flow cytometry; stronger effect = higher value; fluorescence intensity (test concentration not listed); 360,000 compounds, 3.1% hits; AID 624483; in the data active = fluorescence intensity above about 16000; inconclusive = no clear call, values can overlap the other calls
BoNT A protease – BoNT A light chain protease inhibition | multiplex microsphere protease substrate cleavage, flow cytometry | inhibition, % at 10 µM | 360,000 compounds, 0.17% hits | AID 588499; note: plate controls were buffer without enzyme for full effect and enzyme alone for no effect
MazEF act – MazEF (E. coli) toxin RNase activation | activation, % at 20 µM | AID 504720 | FAM/BHQ RNA-DNA oligo cleavage fluorescence, 5 h | 350,000 compounds, 0.32% hits | P0AE70; in the data active = activation above about 50%
Active calls of the source: *; ? = inconclusive; nt = not tested or not shown; + = active, no number. In the library only some 3.7% were active in any assay of this set; here they are far more common. Cut-off read from the data, not from the text of the source, unless noted: active = inhibition above about 30%; inconclusive = no clear call, values can overlap the other calls; inactive = below that.

SMILES	BoNT-F LC inh	Anthrax LF prot	Bead autofluor	BoNT A protease	MazEF act
C=CCNC(=O)c1c(Cl)cnn1-c1ccc(C)cc1	3.3	-5.9	3345	-1.0	7.6
COc1ccc(CNCC(O)(c2ccccc2)c2ccc(Cl)cc2)cc1 (stereo unspecified)	-14.5	1.6	9814	-0.1	8.4
Cc1ccc(N2C(=O)CC(n3nc(C)cc3C)C2=O)cc1 (stereo unspecified)	-3.6	-0.2	16252*	?	-4.3
COc1ccccc1NC(=O)COc1cccc2c1CCNC2=O	-1.8	-2.4	5280	-2.6	3.1
COCCNc1nc2nonc2nc1N(C)Cc1cccc2cnccc12	-2.7	-0.3	2892	-0.3	7.8
CCS(=O)(=O)Nc1cccc(C2=NN(S(C)(=O)=O)C(c3ccccc3)C2)c1 (stereo unspecified)	8.2	0.2	7796	-0.8	6.7
Cc1ccccc1N1CCN(c2ncnc3scc(-c4cccs4)c23)CC1	-0.2	-9.7	21408*	1.7	6.9
CC/C(C)=N/NS(=O)(=O)c1ccc(C)c([N+](=O)[O-])c1	-0.6	1.5	4477	-1.0	121.9*
Cc1cc(=O)[nH]c(S/C=C/c2ccccc2)n1	-3.3	-2.1	20598*	-2.1	-4.8
CN(C(=O)CN1CCC(NC(=O)c2ccccc2Br)CC1)C1CCCCC1	0.0	-14.3	4119	-1.0	5.1
COc1ccc(C(=O)Nc2ccc(S(=O)(=O)N3CCc4ccccc43)cc2)cc1	-5.8	-3.3	16637*	-0.9	-1.1
Fc1ccc(CSc2ncnc3sc4c(c23)CCCC4)cc1	1.0	-5.8	19865*	1.5	-10.0
Cc1cc(C)n2nc(CC(=O)NCc3ccccc3Cl)nc2n1	-11.0	-0.5	2422	-0.5	4.4
O=C(O)c1cn(-c2ccc(F)cc2)c2cc(N3CCNCC3)c(F)cc2c1=O	13.0	5.5	5328	0.5	-0.6
COc1ccc(S(=O)(=O)Nc2ccc3c(c2)OCO3)cc1OC	-1.6	0.1	18331*	?	-1.3
N/C(=N\OC(=O)c1ccc(Br)cc1)c1ccccc1	-5.0	-1.9	25293*	-5.2	4.5
COc1ccc(CC(=O)OCC(=O)Nc2ccc(Br)cc2)cc1	-1.9	0.5	2080	0.0	-2.0
COCc1nnc(NC(=O)CSc2ccccc2)s1	-1.4	0.5	22373*	0.2	-1.6
CCOC(=O)N1CCN(C(=O)C(CC)c2ccccc2)CC1 (stereo unspecified)	8.8	-1.0	10325	0.9	0.8
CCCn1nc(NC(=O)C2CCCO2)c2cc3cc(C)ccc3nc21 (stereo unspecified)	-1.5	-1.1	21148*	-0.3	-1.5
Cc1ccc(NS(=O)(=O)c2ccc(-n3cccn3)cc2)c(Cl)c1	2.4	9.0	3836	-0.1	-1.1
CC1=CCC(C(=O)O)C(C(=O)O)C1 (stereo unspecified)	-1.4	-0.7	22181*	-0.7	6.6
CC1CCN(C(=O)CCCOc2cc(=O)n(C)c3ccccc23)CC1	-0.9	1.7	20059*	?	-7.5
O=C(N/N=C/c1ccc2c(c1)OCO2)c1ccc(COc2cccc3cccnc23)cc1	-1.8	-6.0	4228	-0.8	-1.2
CC(C)CCNC(=O)C1(C)CCN1Cc1ccc(-c2ccccn2)cc1 (stereo unspecified)	-2.1	2.7	3745	0.5	nt
SMILES	BoNT-F LC inh	Anthrax LF prot	Bead autofluor	BoNT A protease	MazEF act
CCC(CC)NC(=O)COC(=O)CCC(=O)c1ccc(Cl)cc1	-0.3	-7.0	4413	0.8	2.6
CCOC(=O)c1cc(-c2ccc(C)cc2)n(CCC(=O)NCCN(C)C)c1C	-2.1	-5.6	22889*	0.1	9.1
Cc1ccc(C(=O)NC2CCCCCCC2)c(Cl)c1	26.9	-9.3	4031	3.4	-1.0
O=C(O)Cn1cc(C(=O)c2ccccc2F)c2ccccc21	?	10.7	3712	-3.4	4.1
COc1ccc(CNC(=O)CN(C(=O)CCC(=O)Nc2nccs2)c2ccc(C)cc2)cc1	-3.5	-2.1	3084	-2.6	2.7
C=CCNc1nc(C(=O)OCC(=O)c2ccc(Cl)cc2)cs1	-0.3	-0.5	6459	1.3	1.2
Cc1cc(C(F)(F)F)nn1CCCNC(=O)c1cnccn1	-0.4	-2.3	23254*	?	-3.8
FC(F)(Cl)c1nnc2ccc(Sc3ccccn3)nn12	3.2	0.8	3932	0.5	0.2
COc1ccccc1NC(=O)C(=N\O)/C(C)=N/O	1.4	-3.2	2317	0.2	-3.9
CC(NC(=O)CSc1nnc(COc2ccccc2)o1)c1ccccc1 (stereo unspecified)	7.6	-3.1	4423	-1.6	11.3
CCc1c(C)c2ccc(OCC(N)=O)cc2oc1=O	-3.1	1.0	24076*	-2.3	9.9
Cc1oc(-c2ccc(Cl)cc2)cc1-c1nn2c(-c3ccoc3C)nnc2s1	2.6	-5.4	23295*	-2.3	12.8
CCN(CC)CCNC(=O)c1ccc(NC(=O)Cc2ccsc2)cc1	0.3	2.8	6089	-0.1	1.6
O=C(NCc1ccccn1)c1ccc(OC2CCN(Cc3ccc(CO)o3)CC2)cc1	10.8	-1.3	5246	1.5	-4.4
CC1(C)CC(=O)C2=C(C1)NC(=O)C21C(C(=O)OC(C)(C)C)=C(N)Oc2ccc(Br)cc21 (stereo unspecified)	2.6	0.0	22960*	1.6	-4.3
CC(=NCC1CCCO1)c1c(O)n(C2CCCCC2)c(=O)[nH]c1=O (stereo unspecified)	2.5	-2.1	5954	-0.4	0.0
CC(Oc1ccccc1Cl)C(=O)/C=C/N(C)C (stereo unspecified)	4.9	0.4	20970*	3.5	-9.4
COc1ccc(NS(=O)(=O)c2ccc3c(c2)OCCO3)cc1OC	2.6	0.7	4983	-0.3	2.6
N#Cc1ccc2ccn(CC(=O)NC3CCCCCC3)c2c1	0.3	-1.1	21036*	-0.7	-2.8
CC(/C=C/c1ccccc1)=N\Nc1nc(-c2ccccc2)cs1	-4.2	-3.4	24306*	-2.7	1.5
O=c1[nH]nc(CNc2ccc(O)cc2)c2ccccc12	1.6	1.1	4446	-1.1	444.4*
COc1cc(C(=O)NC2=NCCS2)ccc1OCc1c(C)noc1C	-5.8	0.1	20499*	?	4.1
Cc1ccc(NC(C#N)c2ccccc2OCc2ccccc2)cc1 (stereo unspecified)	-6.9	-1.9	23322*	?	1.3
NC(=O)CSc1nnc(COc2ccccc2)n1N	6.5	-4.0	?	1.6	9.9
CN(/N=C/c1ccc(N(C)C)cc1)C1=NS(=O)(=O)c2ccccc21	1.6	14.5	4256	-0.4	+
CCCn1nc(NC(=O)c2cccs2)c2cc3ccccc3nc21	-2.5	-0.4	23719*	-1.4	5.6
CCN1c2ccccc2-c2nc3ccccc3n2C1c1cccs1 (stereo unspecified)	-1.0	0.8	2283	0.2	1.0
